In PubChem BioAssay (NCATS):
Inconclusive results are not listed. Entries that show only a call come without a potency. Activity calls are given as the source filed them. Calls come from the whole dose curve; as a rule, active = well fitted curve in the direction sought with a large enough effect; inconclusive = small, poorly fitted or top-dose-only effect, or another doubt; inactive = no such curve, though single readings can be large; an effect the other way counts as inactive or inconclusive.

How the values were obtained:
[1] = qHTS of pediatric cancer cell lines to identify multiple opportunities for drug repurposing: Primary screen for Saos-2 cells (AID 1347097); note: nearly all actives have a fitted effect of over 40% in size; note: potency is the fitted concentration of half-maximal effect
Outline: (§1)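 Cells plated at 500-1,000/well in growth medium, compounds added after 5 h. MIPE tested at 11 points (from 0.78 nM), NPC at 8 points (from 0.59 nM). CellTiter-Glo luminescence after 48 h; concentration-response curves from primary screen.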

[2] = qHTS of pediatric cancer cell lines to identify multiple opportunities for drug repurposing: Primary screen for SK-N-SH cells (AID 1347098); note: nearly all actives have a fitted effect of over 65% in size; note: potency is the fitted concentration of half-maximal effect
Outline: (§2)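 Cells (500-1,000/well) rested 5 h, then received compounds for 48 h; metabolically active cells were measured by CellTiter-Glo luminescence. Final concentrations spanned up to 46 µM (MIPE, 11-point) or 0.59 nM-46 µM (NPC, 8-point) in primary screens, 11-point in follow-ups.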

[3] = qHTS of pediatric cancer cell lines to identify multiple opportunities for drug repurposing: Primary screen for LAN-5 cells (AID 1347100); note: potency is the fitted concentration of half-maximal effect
Outline: as §2

[4] = qHTS of pediatric cancer cell lines to identify multiple opportunities for drug repurposing: Primary screen for BT-12 cells (AID 1347101); note: nearly all actives have a fitted effect of over 25% in size; note: potency is the fitted concentration of half-maximal effect
Outline: as §2

[5] = qHTS of pediatric cancer cell lines to identify multiple opportunities for drug repurposing: Primary screen for Rh18 cells (AID 1347102); note: nearly all actives have a fitted effect of over 65% in size
Outline: as §2

[6] = qHTS of pediatric cancer cell lines to identify multiple opportunities for drug repurposing: Primary screen for OHS-50 cells (AID 1347103); note: nearly all actives have a fitted effect of over 40% in size; note: potency is the fitted concentration of half-maximal effect
Outline: as §2

[7] = qHTS of pediatric cancer cell lines to identify multiple opportunities for drug repurposing: Primary screen for RD cells (AID 1347104); note: nearly all actives have a fitted effect of over 55% in size; note: potency is the fitted concentration of half-maximal effect
Outline: as §1

[8] = qHTS of pediatric cancer cell lines to identify multiple opportunities for drug repurposing: Primary screen for MG 63 (6-TG R) cells (AID 1347105); note: nearly all actives have a fitted effect of over 50% in size; note: potency is the fitted concentration of half-maximal effect
Outline: as §1

[9] = qHTS of pediatric cancer cell lines to identify multiple opportunities for drug repurposing: Primary screen for control Hh wild type fibroblast cells (AID 1347106);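 note: series mostly up to about 46 µM; a drop in luminescence marks cytotoxicity and a rise apparent proliferation; nearly all actives have a fitted effect of over 55% in size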
Outline: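 Cells (500-1,000/well) in growth media were settled 5 h at 37 degrees C, then given compounds for 48 h. Viability was read as CellTiter-Glo luminescence. Primary runs used MIPE at 11 points (0.78 nM-46 µM) and NPC at 8 points (0.59 nM-46 µM); follow-ups used 11 points.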

[10] = qHTS of pediatric cancer cell lines to identify multiple opportunities for drug repurposing: Primary screen for NB1643 cells (AID 1347099); note: nearly all actives have a fitted effect of over 50% in size; note: potency is the fitted concentration of half-maximal effect
Outline: as §1

SMILES	Potency [1]	Potency [2]	Potency [3]	Potency [4]	Potency [5]	Potency [6]	Potency [7]	Potency [8]	outcome [9]	Potency [10]
Nc1ccccc1C(=O)O	inactive	inactive	inactive	inactive	inactive	inactive	inactive	inactive	inactive	–
Cc1ncsc1CCCl	inactive	inactive	inactive	inactive	inactive	inactive	inactive	inactive	–	–
CCC1(c2ccccc2)C(=O)N(COC)C(=O)N(COC)C1=O	inactive	inactive	inactive	inactive	inactive	inactive	inactive	–	inactive	–
C#CC(O)(C=CCl)CC (configuration not stated)	inactive	inactive	inactive	inactive	inactive	inactive	inactive	inactive	inactive	–
CC(=O)OCC1=C(C(=O)O)N2C(=O)[C@@H](N)[C@H]2SC1	inactive	inactive	inactive	inactive	inactive	inactive	inactive	–	–	–
CN(C)CCc1c[nH]c2cccc(OP(=O)(O)O)c12	inactive	inactive	inactive	inactive	inactive	inactive	inactive	–	inactive	–
c1ccc(N2CCNCC2)cc1	inactive	inactive	inactive	inactive	inactive	inactive	inactive	inactive	inactive	–
CCC(C)(C)c1ccc(O)cc1	inactive	inactive	inactive	inactive	inactive	–	inactive	inactive	inactive	inactive
[N-]=[N+]=CC(=O)OC[C@H](N)C(=O)O	inactive	inactive	inactive	inactive	inactive	inactive	inactive	inactive	inactive	–
C#C[C@]1(O)CC[C@H]2[C@@H]3CCC4=CC(=O)CC[C@]4(C)[C@H]3CC[C@@]21C	inactive	inactive	inactive	inactive	inactive	inactive	inactive	–	inactive	inactive
NNc1ccccc1	inactive	inactive	–	inactive	inactive	inactive	inactive	inactive	inactive	inactive
C[C@@H]1CC2=CC(=O)CC[C@@H]2[C@H]2CC[C@@]3(C)[C@@H](CC[C@]3(C)O)[C@@H]21	inactive	inactive	inactive	–	inactive	–	inactive	inactive	inactive	inactive
CN1C(=O)CCS(=O)(=O)C1c1ccc(Cl)cc1 (configuration not stated)	inactive	inactive	inactive	inactive	inactive	inactive	inactive	–	inactive	inactive
CCC1(c2ccc(N)cc2)CCC(=O)NC1=O (configuration not stated)	inactive	inactive	inactive	inactive	inactive	inactive	inactive	inactive	–	–
COc1cccc([C@@]2(O)CCCC[C@@H]2CN(C)C)c1	inactive	inactive	inactive	inactive	inactive	inactive	inactive	inactive	–	–
CCC(CC)(CNC(=O)CCCO)c1cccc(OC)c1	inactive	inactive	inactive	inactive	inactive	inactive	inactive	–	inactive	inactive
CC(Cc1ccccc1)N(C)Cc1ccco1 (configuration not stated)	inactive	inactive	inactive	inactive	inactive	inactive	inactive	inactive	–	–
O=C(N/N=C/c1ccc([N+](=O)[O-])o1)c1cc([N+](=O)[O-])cc([N+](=O)[O-])c1O	inactive	inactive	inactive	inactive	inactive	inactive	inactive	inactive	–	–
COc1cc(OC)c(OC)cc1C=O	inactive	inactive	inactive	inactive	inactive	inactive	inactive	–	–	–
CCc1cc2c(s1)-n1c(C)nnc1CN=C2c1ccccc1Cl	inactive	inactive	inactive	inactive	inactive	–	inactive	inactive	–	–

SMILES	Potency [1]	Potency [2]	Potency [3]	Potency [4]	Potency [5]	Potency [6]	Potency [7]	Potency [8]	outcome [9]	Potency [10]
COc1cc(CC(C)N)cc(OC)c1OC (configuration not stated)	inactive	inactive	inactive	inactive	inactive	inactive	inactive	–	inactive	inactive
CCN(CC)CCc1c[nH]c2ccccc12	inactive	37 µM (active)	inactive	inactive	inactive	–	inactive	–	inactive	inactive
Oc1ccc(Cl)cc1	inactive	inactive	inactive	inactive	inactive	inactive	inactive	inactive	inactive	–
COP(=S)(OC)Oc1ccc(S(=O)(=O)N(C)C)cc1	inactive	inactive	inactive	inactive	inactive	inactive	inactive	inactive	inactive	–
CC(Cc1ccccc1)NCCn1cnc2c1c(=O)n(C)c(=O)n2C (configuration not stated)	inactive	inactive	inactive	–	inactive	inactive	inactive	inactive	inactive	inactive
CC(C)(C)NCC(O)c1cc(Cl)c(N)c(C(F)(F)F)c1 (configuration not stated)	inactive	inactive	inactive	inactive	inactive	inactive	inactive	inactive	–	–
O=C1OC(c2ccc(O)c(S(=O)(=O)O)c2)(c2ccc(O)c(S(=O)(=O)O)c2)c2c(Br)c(Br)c(Br)c(Br)c21	inactive	inactive	inactive	inactive	inactive	inactive	inactive	–	inactive	–
C[C@](O)(CS(=O)(=O)c1ccc(F)cc1)C(=O)Nc1ccc(C#N)c(C(F)(F)F)c1	inactive	2.41 µM (active)	2.96 µM (active)	–	–	inactive	5.9 µM (active)	–	–	2.96 µM (active)
O=[N+]([O-])O[C@H]1CO[C@H]2[C@@H]1OC[C@H]2O[N+](=O)[O-]	inactive	inactive	inactive	inactive	inactive	inactive	inactive	inactive	–	–
CN1CC[C@]23c4c5ccc(O)c4O[C@H]2[C@@H](O)CC[C@H]3[C@H]1C5	inactive	inactive	inactive	inactive	inactive	inactive	inactive	–	inactive	–
c1ccc2c(c1)sc1ccccc12	–	inactive	inactive	inactive	inactive	inactive	inactive	inactive	inactive	inactive
CN1CC[C@]23c4c5ccc(O)c4O[C@H]2[C@@H](O)C=C[C@H]3[C@H]1C5	–	–	inactive	–	inactive	inactive	–	inactive	inactive	–
CCOP(=S)(OCC)Oc1ccc2c(C)c(Cl)c(=O)oc2c1	inactive	–	–	inactive	inactive	inactive	inactive	–	inactive	–
CCN(CC)C(=O)[C@@H]1C=C2c3cccc4[nH]cc(c34)C[C@H]2N(C)C1	–	–	71.3 µM (active)	inactive	inactive	inactive	inactive	inactive	inactive	–
O=C1OC(CCN2CCCCC2)OC1(c1ccccc1)c1ccccc1 (configuration not stated)	inactive	–	4.73 µM (active)	inactive	inactive	inactive	inactive	–	inactive	–
C[C@]12CC[C@H]3[C@@H](CCC4=CC(=O)CC[C@@H]43)[C@@H]1CC[C@@H]2OC(=O)CCc1ccco1	–	inactive	inactive	inactive	inactive	–	inactive	–	inactive	inactive
CC(C)C[C@H](CN)CC(=O)O	inactive	–	inactive	inactive	inactive	inactive	inactive	inactive	inactive	–
CC(C)(C)NCC(O)c1ccccc1Cl (configuration not stated)	inactive	–	inactive	inactive	inactive	inactive	inactive	inactive	inactive	inactive
C[C@]12Cc3cn[nH]c3C[C@@H]1CC[C@@H]1[C@@H]2CC[C@@]2(C)[C@H]1CC[C@]2(C)O	26.6 µM (active)	–	–	inactive	inactive	–	inactive	–	–	–
CC(C)c1c(CN(C)C(C)Cc2ccccc2)n(C)n(-c2ccccc2)c1=O (configuration not stated)	inactive	inactive	inactive	–	inactive	inactive	inactive	inactive	inactive	–

SMILES	Potency [1]	Potency [2]	Potency [3]	Potency [4]	Potency [5]	Potency [6]	Potency [7]	Potency [8]	outcome [9]	Potency [10]
C[C@]12CC[C@@H]3c4ccc(OC(=O)N(CCCl)CCCl)cc4CC[C@H]3[C@@H]1CC[C@@H]2OP(=O)(O)O	–	inactive	inactive	inactive	inactive	inactive	inactive	–	inactive	–
CCCCCCC(=O)CCCCCC/C=C/C[C@@H](O)[C@H](O)[C@@](N)(CO)C(=O)O	–	inactive	inactive	inactive	inactive	–	inactive	–	inactive	inactive
O=C(CCCN1CCC2(CC1)C(=O)NCN2c1ccccc1)c1ccc(F)cc1	–	inactive	inactive	–	inactive	–	inactive	–	inactive	–
O=c1c(C2CC(c3ccc(-c4ccc(Br)cc4)cc3)Cc3ccccc32)c(O)sc2ccccc12 (configuration not stated)	–	–	10.6 µM (active)	–	inactive	–	–	–	inactive	–
COc1cccc(C(=O)CCN[C@@H](C)[C@H](O)c2ccccc2)c1	–	30.7 µM (active)	–	inactive	inactive	–	–	–	inactive	–
CN1CCC(O)(c2ccc(F)cc2)C(C(=O)c2ccc(F)cc2)C1 (configuration not stated)	inactive	–	inactive	inactive	inactive	inactive	inactive	–	inactive	inactive
Clc1ccc(C(c2ccc(Cl)cc2)C(Cl)(Cl)Cl)cc1	–	–	inactive	inactive	inactive	–	inactive	–	–	–
C[C@H]1[C@@H]2Cc3ccc(O)cc3[C@@]1(C)CCN2C	inactive	inactive	inactive	inactive	inactive	–	inactive	inactive	inactive	–
CC(C)=CC1C(C(=O)OCN2C(=O)C3=C(CCCC3)C2=O)C1(C)C (configuration not stated)	–	–	–	–	inactive	inactive	inactive	inactive	inactive	–
COc1cc(CCN)cc(OC)c1OC	inactive	–	inactive	inactive	inactive	inactive	inactive	inactive	inactive	inactive
CCCN(CCC)C(=O)Cc1c(-c2ccc(Cl)cc2)nc2ccc(Cl)cn12	inactive	inactive	inactive	–	inactive	–	inactive	inactive	–	–
CCN[C@H](C)Cc1cccc(C(F)(F)F)c1	inactive	–	inactive	inactive	inactive	inactive	inactive	–	–	inactive
COC1CC(=C(c2cccs2)c2cccs2)C[N+](C)(C)C1 (configuration not stated)	inactive	inactive	inactive	–	inactive	inactive	inactive	inactive	inactive	–
O=C(Nc1ccc(Br)cc1)c1cc(Br)cc(Br)c1O	–	34.4 µM (active)	–	27.6 µM (active)	inactive	21.9 µM (active)	–	33.5 µM (active)	–	9.44 µM (active)
COP(=S)(OC)SCN1C(=O)c2ccccc2C1=O	–	inactive	inactive	inactive	inactive	inactive	inactive	–	–	–
CCCCC/C=C\C/C=C\C/C=C\C/C=C\CCCC(=O)NCC(=O)O	–	inactive	inactive	inactive	inactive	inactive	inactive	–	inactive	–
O=C1CN=C(c2ccccc2)c2cc([N+](=O)[O-])ccc2N1	–	inactive	inactive	inactive	inactive	inactive	inactive	inactive	inactive	inactive
C[C@]12CC[C@H]3[C@@H](CCC4=CC(=O)CC[C@@H]43)[C@@H]1CC[C@@H]2OC(=O)CCC1CCCCC1	–	inactive	–	inactive	inactive	–	inactive	–	–	inactive
C[C@]12CCC(=O)C=C1CC[C@@H]1[C@H]3CC[C@](C)(O)[C@@]3(C)CC[C@@H]12	27.5 µM (active)	–	–	28.6 µM (active)	inactive	25.5 µM (active)	–	–	–	34.7 µM (active)
